About 79,000 compounds went through this panel and 15% of them were active in at least one assay; those are over-represented in the sample as a whole. Activity calls are given as the source filed them. No stated cut-off is given here; in the data, active means growth inhibition above about 70%; inactive means the rest.
experiment: NCI Yeast Anticancer Drug Screen. Data for the rad50 strain (AID 155);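 further: 0% = growth of vehicle-only cultures of the same strain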; settings: S. cerevisiae rad50 strain growth inhibition; at 50.0 µM; hits give high values
Procedure, shortened: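 Genetically altered yeast (DNA repair pathway); compound treatment; growth inhibition vs vehicle ctrl.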

Compound	growth inhibition
S=C(S)NN1CCOCC1	85.2% (active)
COc1cc2c3c(cccc3c1)C(=O)N(CCN(C)C)C2=O	71.6% (active)
COC(=O)C1=C(C)NC(C)=C(C(=O)OCCCN2CCC(c3ccccc3)(c3ccccc3)CC2)C1c1cccc([N+](=O)[O-])c1 (stereo not given)	94.5% (active)
c1ccc2c(c1)Oc1cccc3cccc-2c13	67.2% (inactive)
CN(C)CCOc1ccc2c(c1)C/C(=C/c1ncc([N+](=O)[O-])n1C)C2=O	74.3% (active)
Cc1ccc(CCC2=CCCc3c2ccc2ccccc32)cc1	11.1% (inactive)
CNC(=O)OCc1c(COC(=O)NC)c(-c2ccc(Cl)c(Cl)c2)n2c1CCC2	84.9% (active)
Clc1ccccc1C1OC1c1ccccc1Cl (stereo not given)	38.6% (inactive)
O=[N+]([O-])c1cc(CCl)ccc1CCl	99.1% (active)
O=C1C=CC(=O)c2c(O)c(Nc3ccc(OC(F)(F)F)cc3)c(Cl)c(O)c21	42% (inactive)
S=c1[nH]nc(Nc2ccc(Cl)cc2)s1	92.8% (active)
Cn1ccnc1Oc1ccc(Cl)cc1	81.2% (active)
BrCc1cccc2ccc3cccc(CBr)c3c12	66.3% (inactive)
O=C1c2ccccc2-c2nc3ccccc3nc21	-20.6% (inactive)
CCCCCCCCCCCCCCCCCCNC	68.5% (inactive)
Oc1ccc(NCn2c(=S)sc3ccccc32)cc1	58.5% (inactive)
O=C1C2CC[C@@H]3C(=O)C(Cl)(Cl)[C@@H]3CCC2C1(Cl)Cl (stereo not given in full)	83.3% (active)
CC[n+]1ccc2c(C)c3[nH]c4ccc(O)cc4c3c(C)c2c1	81.5% (active)
Cc1ccc(-n2cc(-c3ccc(Cl)cc3)c(C#N)c2N)cc1	63.3% (inactive)
CC(=O)[O][Bi]([c]1ccccc1)[c]1ccccc1	86% (active)

Compound	growth inhibition
CC1=C(SCCO)C(=O)c2ccccc2C1=O	84.2% (active)
C/C(=N\O)C1CC2C=C(C#N)C1N(Cc1ccccc1)C2 (stereo not given)	8.05% (inactive)
CC(Br)C(=O)c1ccc2cc(Br)c3ccccc3c2c1 (stereo not given)	63.7% (inactive)
Nc1nc(-c2cccnc2)cc(-c2cc(-c3cccnc3)nc(N)n2)n1	3.7% (inactive)
CC(C)=CC(=O)O[C@@H]1CC(C)(C)CC2C3=CCC4[C@]56CC[C@](O)(OC5)C(C)(C)C6CC[C@@]4(C)C3(C)CC[C@]21C(=O)O (stereo not given in full)	82.3% (active)
CCC(C)COC(=O)c1ccc(N=Cc2ccc(C=Nc3ccc(C(=O)OCC(C)CC)cc3)cc2)cc1 (stereo not given)	28.8% (inactive)
Oc1cccc2c(Cl)ccnc12	91.5% (active)
O=C(O)c1cccc(-c2c3ccc(=O)cc-3oc3cc(O)ccc23)c1	63.6% (inactive)
CN(CCc1ccccn1)c1ccc2c(c1)Cc1ccccc1-2	90.2% (active)
Cc1cc(S(=O)(=O)/N=C(/NN)NNc2cccc(C(F)(F)F)n2)c(S)cc1Cl	-7.1% (inactive)
O=C1C2C(C(=O)N1c1ccc(OCc3ccccc3)cc1)C1c3ccccc3C2C2CCCCN21 (stereo not given)	80.8% (active)
Nc1ccccc1CC(O)C(=O)O (stereo not given)	93% (active)
O=C(O)C1CCCCC1c1c2ccc(=O)c(O)c-2oc2c(O)c(O)ccc12 (stereo not given)	77.8% (active)
Cc1ccc2ccc(O)cc2c1	58.2% (inactive)
O=C1C(=O)c2ccccc2C=C1[N+](=O)[O-]	50.5% (inactive)
COC(=O)c1ccc(NCC2=CC(=O)C=CC2=O)cc1O	91% (active)
C(CCSC1=NCCN1)CSC1=NCCN1 (tested in a mixture with another compound)	99.2% (active)
N#Cc1c(N)[nH]c2ccc(Sc3ccccc3)cc12	46.1% (inactive)
CCNc1nnc(CSc2nc(-c3ccccc3)c(-c3ccccc3)[nH]2)s1	79.3% (active)
CC[C@@]1(O)C(=O)OCc2c1cc1n(c2=O)Cc2cc3c(N)cccc3nc2-1	88% (active)
